Several values for one entry are separate records, joined by “and”; a condition that tells them apart may be missing. Equal entries are not always repeated. In all, about 5,500 compounds went through this assay and about 2,000 (36%) were called active. Not shown: some 18% with an inconclusive outcome. No stated cut-off is given here; in the data, active means normalized growth mostly below about 0.91 (no sharp cut-off); inconclusive means no clear call, values can overlap the other calls; inactive means mostly above about 0.92. The list shows a part of the results.
Assay: chemical genetic growth profiling, strain panel (AID 1159580);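 further: tested at 20 µM; growth read once vehicle control cultures reached saturation at 30 °C; 1 = growth at the plate median or of vehicle wells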
Conditions: growth OD

Measured: normalized growth

C[N+](C)(C)CCCCCC[N+](C)(C)C
inactive: S. cerevisiae deletion strains, locus YAL013W, strain DEP1, stronger effect = lower value 1.01 | S. cerevisiae deletion strains, locus YAL040C, strain CLN3, stronger effect = lower value 0.978 and 0.988 | S. cerevisiae deletion strains, locus YBR021W, strain FUR4, stronger effect = lower value 0.997 | S. cerevisiae deletion strains, locus YBR229C, strain ROT2, stronger effect = lower value 0.995 | S. cerevisiae deletion strains, locus YCL029C, strain bik1, stronger effect = lower value 0.988 | S. cerevisiae deletion strains, locus YCL061C, strain MRC1 (second series), stronger effect = lower value 1.01 and 1 | S. cerevisiae deletion strains, locus YDL035C, strain GPR1, stronger effect = lower value 1 | S. cerevisiae deletion strains, locus YDL074C, strain BRE1, stronger effect = lower value 1.07 | S. cerevisiae deletion strains, locus YDL101C, strain DUN1, stronger effect = lower value 0.993 | S. cerevisiae deletion strains, locus YDL134C, strain PPH21, stronger effect = lower value 0.98 | S. cerevisiae deletion strains, locus YDL185W, strain tfp1, stronger effect = lower value 0.984 | S. cerevisiae deletion strains, locus YDL192W, strain arf1, stronger effect = lower value 0.98 | S. cerevisiae deletion strains, locus YDR101C, strain arx1, stronger effect = lower value 1.03 | S. cerevisiae deletion strains, locus YDR150W, strain NUM1, stronger effect = lower value 1 and 0.998 | S. cerevisiae deletion strains, locus YDR162C, strain NBP2, stronger effect = lower value 0.985 | S. cerevisiae deletion strains, locus YDR318W, strain mcm21, stronger effect = lower value 0.984 | S. cerevisiae deletion strains, locus YDR363W, strain ESC2, stronger effect = lower value 1.01 and 0.998 | S. cerevisiae deletion strains, locus YDR388W, stronger effect = lower value 0.982 | S. cerevisiae deletion strains, locus YDR502C, strain sam2, stronger effect = lower value 0.985 | S. cerevisiae deletion strains, locus YEL061C, strain CIN8, stronger effect = lower value 0.993 | S. cerevisiae deletion strains, locus YER002W, strain NOP16, stronger effect = lower value 1.03 and 1 | S. cerevisiae deletion strains, locus YER110C, stronger effect = lower value 0.979 | S. cerevisiae deletion strains, locus YER155C, strain BEM2, stronger effect = lower value 0.998 | S. cerevisiae deletion strains, locus YER167W, strain BCK2, stronger effect = lower value 0.994 | S. cerevisiae deletion strains, locus YGL078C, strain dbp3, stronger effect = lower value 0.981 | S. cerevisiae deletion strains, locus YGL086W, strain mad1, stronger effect = lower value 1.02 | S. cerevisiae deletion strains, locus YGL248W, strain PDE1, stronger effect = lower value 1 | S. cerevisiae deletion strains, locus YGR078C, strain PAC10, stronger effect = lower value 1.03 and 0.99 | S. cerevisiae deletion strains, locus YGR135W, strain pre9, stronger effect = lower value 0.95 | S. cerevisiae deletion strains, locus YGR229C, strain SMI1, stronger effect = lower value 0.99 | S. cerevisiae deletion strains, locus YGR252W, strain gcn5, stronger effect = lower value 0.948 | S. cerevisiae deletion strains, locus YHR030C, strain SLT2, stronger effect = lower value 0.987 and 1.05 | S. cerevisiae deletion strains, locus YHR079C, strain IRE1 (second series), stronger effect = lower value 0.993 | S. cerevisiae deletion strains, locus YHR079C, strain IRE1, stronger effect = lower value 1.04 | S. cerevisiae deletion strains, locus YHR094C, strain hxt1, stronger effect = lower value 0.987 | S. cerevisiae deletion strains, locus YHR129C, strain ARP1, stronger effect = lower value 0.988 | S. cerevisiae deletion strains, locus YHR200W, strain rpn10, stronger effect = lower value 0.989 | S. cerevisiae deletion strains, locus YIL066C, strain RNR3, stronger effect = lower value 0.994 | S. cerevisiae deletion strains, locus YIL073C, strain SPO22, stronger effect = lower value 0.953 | S. cerevisiae deletion strains, locus YIL125W, strain kgd1, stronger effect = lower value 1 | S. cerevisiae deletion strains, locus YIR030C, strain dcg1, stronger effect = lower value 0.985 | S. cerevisiae deletion strains, locus YJL095W, strain BCK1, stronger effect = lower value 1 and 1.05 | S. cerevisiae deletion strains, locus YJL134W, strain LCB3, stronger effect = lower value 0.989 | S. cerevisiae deletion strains, locus YJL168C, strain set2, stronger effect = lower value 1 | S. cerevisiae deletion strains, locus YJL187C, strain SWE1 (second series), stronger effect = lower value 0.999 | S. cerevisiae deletion strains, locus YJR043C, strain POL32, stronger effect = lower value 1 | S. cerevisiae deletion strains, locus YJR066W, strain TOR1, stronger effect = lower value 0.96 | S. cerevisiae deletion strains, locus YJR075W, strain HOC1, stronger effect = lower value 0.998 and 1.01 | S. cerevisiae deletion strains, locus YKL009W, strain mrt4, stronger effect = lower value 0.99 | S. cerevisiae deletion strains, locus YKL068W, stronger effect = lower value 0.988 | S. cerevisiae deletion strains, locus YKL085W, strain MDH1 (second series), stronger effect = lower value 0.998 | S. cerevisiae deletion strains, locus YKL085W, strain MDH1, stronger effect = lower value 0.998 | S. cerevisiae deletion strains, locus YKL190W, strain CNB1, stronger effect = lower value 1.01 | S. cerevisiae deletion strains, locus YKR001C, strain vps1, stronger effect = lower value 1 | S. cerevisiae deletion strains, locus YLR039C, strain RIC1, stronger effect = lower value 1 | S. cerevisiae deletion strains, locus YLR058C, strain SHM2, stronger effect = lower value 0.987 | S. cerevisiae deletion strains, locus YLR102C, strain apc9, stronger effect = lower value 0.987 | S. cerevisiae deletion strains, locus YLR113W, strain HOG1, stronger effect = lower value 1.1 | S. cerevisiae deletion strains, locus YLR262C, strain YPT6, stronger effect = lower value 0.97 | S. cerevisiae deletion strains, locus YLR268W, strain sec22, stronger effect = lower value 0.99 | S. cerevisiae deletion strains, locus YLR330W, strain CHS5, stronger effect = lower value 0.99 | S. cerevisiae deletion strains, locus YLR342W, strain FKS1 (second series), stronger effect = lower value 0.976 | S. cerevisiae deletion strains, locus YLR371W, strain rom2, stronger effect = lower value 0.988 | S. cerevisiae deletion strains, locus YLR418C, strain cdc73, stronger effect = lower value 0.946 | S. cerevisiae deletion strains, locus YML016C, strain PPZ1, stronger effect = lower value 0.99 | S. cerevisiae deletion strains, locus YML032C, strain rad52, stronger effect = lower value 1 | S. cerevisiae deletion strains, locus YML124C, strain tub3, stronger effect = lower value 0.995 | S. cerevisiae deletion strains, locus YMR078C, strain ctf18, stronger effect = lower value 0.983 | S. cerevisiae deletion strains, locus YMR223W, strain ubp8, stronger effect = lower value 0.964 | S. cerevisiae deletion strains, locus YMR263W, strain SAP30, stronger effect = lower value 1.01 and 0.998 | S. cerevisiae deletion strains, locus YMR307W, strain GAS1, stronger effect = lower value 0.96 and 1.01 | S. cerevisiae deletion strains, locus YNL067W, strain RPL9B, stronger effect = lower value 1.01 | S. cerevisiae deletion strains, locus YNL128W, strain TEP1, stronger effect = lower value 0.992 and 1.01 | S. cerevisiae deletion strains, locus YNL153C, strain GIM3, stronger effect = lower value 1.03 and 1.01 | S. cerevisiae deletion strains, locus YNL175C, strain NOP13, stronger effect = lower value 0.99 and 1.02 | S. cerevisiae deletion strains, locus YNL183C, strain NPR1, stronger effect = lower value 1.01 | S. cerevisiae deletion strains, locus YNL197C, strain WHI3, stronger effect = lower value 0.999 and 1.02 | S. cerevisiae deletion strains, locus YNL224C, strain SQS1, stronger effect = lower value 0.994 and 1.04 | S. cerevisiae deletion strains, locus YNL233W, strain BNI4, stronger effect = lower value 1.01 | S. cerevisiae deletion strains, locus YNL250W, strain rad50, stronger effect = lower value 0.957 | S. cerevisiae deletion strains, locus YNL271C, strain bni1, stronger effect = lower value 0.984 | S. cerevisiae deletion strains, locus YNL298W, strain CLA4, stronger effect = lower value 0.981 | S. cerevisiae deletion strains, locus YNL307C, strain MCK1, stronger effect = lower value 0.985 | S. cerevisiae deletion strains, locus YNL322C, strain KRE1, stronger effect = lower value 0.998 and 0.995 | S. cerevisiae deletion strains, locus YNR052C, strain pop2, stronger effect = lower value 0.987 | S. cerevisiae deletion strains, locus YOL006C, strain TOP1, stronger effect = lower value 1.06 | S. cerevisiae deletion strains, locus YOL012C, strain htz1 1.51 | S. cerevisiae deletion strains, locus YOL147C, strain pex11, stronger effect = lower value 0.99 | S. cerevisiae deletion strains, locus YOR061W, strain CKA2, stronger effect = lower value 0.995 | S. cerevisiae deletion strains, locus YOR069W, strain VPS5, stronger effect = lower value 0.987 | S. cerevisiae deletion strains, locus YOR083W, strain WHI5 (second series), stronger effect = lower value 0.968 and 0.999 | S. cerevisiae deletion strains, locus YOR136W, strain idh2, stronger effect = lower value 0.994 | S. cerevisiae deletion strains, locus YOR144C, strain elg1, stronger effect = lower value 0.993 | S. cerevisiae deletion strains, locus YOR184W, strain ser1, stronger effect = lower value 0.988 | S. cerevisiae deletion strains, locus YOR231W, strain MKK1, stronger effect = lower value 1.09 | S. cerevisiae deletion strains, locus YOR316C, strain cot1, stronger effect = lower value 0.988 | S. cerevisiae deletion strains, locus YPL055C, strain LGE1, stronger effect = lower value 1.04 | S. cerevisiae deletion strains, locus YPL256C, strain CLN2, stronger effect = lower value 1.05 | S. cerevisiae deletion strains, locus YPR119W, strain clb2, stronger effect = lower value 0.997 | S. cerevisiae deletion strains, locus YPR141C, strain kar3, stronger effect = lower value 0.98 | S. cerevisiae deletion strains, locus YPR163C, strain tif3, stronger effect = lower value 1.01 | S. cerevisiae deletion strains, locus YPR167C, strain met16, stronger effect = lower value 0.983 | S. cerevisiae deletion strains, strain wtn01, stronger effect = lower value 0.982 | S. cerevisiae strains, strain wild type, stronger effect = lower value 0.995
